# Measurements reported in PubChem BioAssay AID602365 (National Center for Advancing Translational Sciences (NCATS), 2012).
# Inconclusive results are not listed. Activity calls are given as the source filed them. Calls follow the shape of the dose curve; as a rule, active = well fitted inhibition curve with a large enough effect; inconclusive = small, poorly fitted or top-dose-only effect; inactive = flat fitted curve, though single readings scatter.
# Molecular target: Luciferin 4-monooxygenase (Photinus pyralis) (UniProt P08659)
# Experiment: FLuc inhibitory activity for the follow-up compounds in a biochemical assay with 1mM D-luciferin
# Conditions: purified FLuc, luminescence; series mostly up to 57.5 µM
# Description: NCGC Assay Overview: Firefly (Photinus pyralis) luciferase is one of the most commonly used transcriptional reporters. It is considered one of the more dynamically responsive reporters - that is, responsive to changes in reporter transcription - as it requires no post-translational modifications and is enzymatically active directly after protein synthesis (Wood, 1998). With no endogenous expression in mammalian cells and without the requirement of external excitation, it offers very little background signal, thus generally providing excellent signal to background for most assays. Previous profiling work to determine the prevalence of compounds that affect FLuc enzymatic activity (PubChem AID 411) identified that ~3% of the MLSMR library (then at ~72K) inhibited FLuc. […] Of the compounds identified in this profile that inhibited FLuc, 151 compounds were selected for further analysis, in an effort to better understand their mode of inhibiting FLuc. The assay described here was to determine the activity of the compounds in a FLuc assay that contained a KM concentration of ATP and a high concentration (1mM) of D-luciferin.
# NCGC Assay Protocol Summary: Reagents: 50mM Tris acetate, pH 7.5; 10mM Mg acetate; 1mM D-luciferin (Sigma #L9504); 10uM ATP; 0.01% Tween-20; 0.05% BSA; 10nM P. pyralis luciferase (Sigma #L9506) Control compounds used were two known firefly luciferase inhibitors (3-(5-(3-chlorophenyl)-1,2,4-oxadiazol-3-yl)benzoic acid and 5-(2-fluorophenyl)-3-phenyl-1,2,4-oxadiazole), and DMSO. Three microliters containing firefly luciferase substrates in buffer (final concentrations: 50mM Tris acetate, pH 7.5, 10mM Mg acetate, 0.01% Tween-20, 0.05% BSA, 1mM D-luciferin, 10uM ATP) are dispensed into each well of a Greiner white, solid-bottom 1536-well format plate using a flying reagent dispenser (FRD). These assay plates were then treated with 23nL of compound or DMSO using a Kalypsys pin tool, which allows for delivery of a 12-point intraplate titration of each compound to the assay plate (quantitative HTS), with a final compound concentrations ranging from approximately ~60uM to 0.3nM. One microliter of firefly luciferase in […] Tris-acetate buffer was then delivered by FRD to each well for a final enzyme concentration of 10nM. Luciferase activity was then measured using a ViewLux CCD imager (PerkinElmer), with an average exposure time of 2-30 seconds (2X binning, medium/high gain).
# Luciferin 4-monooxygenase (Photinus pyralis), sequence (P08659 whole entry, looked up): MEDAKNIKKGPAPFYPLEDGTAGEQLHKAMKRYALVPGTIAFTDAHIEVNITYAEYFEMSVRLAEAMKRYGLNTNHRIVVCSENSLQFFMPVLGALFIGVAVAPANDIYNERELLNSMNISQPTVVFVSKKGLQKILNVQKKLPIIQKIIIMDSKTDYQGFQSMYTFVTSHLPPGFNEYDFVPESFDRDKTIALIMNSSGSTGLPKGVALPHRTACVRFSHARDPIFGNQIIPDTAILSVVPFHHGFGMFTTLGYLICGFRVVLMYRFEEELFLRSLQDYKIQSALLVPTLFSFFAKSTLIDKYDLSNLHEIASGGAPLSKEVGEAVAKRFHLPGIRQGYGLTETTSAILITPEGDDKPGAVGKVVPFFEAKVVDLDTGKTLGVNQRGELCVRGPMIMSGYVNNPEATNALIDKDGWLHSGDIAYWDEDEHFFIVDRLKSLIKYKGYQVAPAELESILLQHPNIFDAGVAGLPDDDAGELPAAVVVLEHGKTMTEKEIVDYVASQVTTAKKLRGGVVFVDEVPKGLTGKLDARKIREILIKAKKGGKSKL
row,Compound,Potency
1,COc1ccc2nc(NC(=O)c3nc(S(=O)(=O)Cc4ccc(C)cc4)ncc3Cl)sc2c1,inactive
2,O=C(Nc1ccc(-c2nc3ccccc3s2)cc1)C1=COCCO1,0.366 µM (active)
3,COc1ccc2nc(NC(=O)c3ccc(NS(=O)(=O)c4cccs4)cc3)sc2c1,18.3 µM (active)
4,CCCOc1cccc(C(=O)Nc2ccc(-c3nc4ccccc4s3)c(Cl)c2)c1,inactive
5,COc1ccc(C(=O)Nc2ccccc2-c2nc3ccccc3s2)c(OC)c1,inactive
6,O=C(Nc1ccccc1C(=O)O)c1ccc(Cl)c(S(=O)(=O)N2CCOCC2)c1,18.3 µM (active)
7,COc1ccc2nc(NC(=O)c3ccc([N+](=O)[O-])o3)sc2c1,5.8 µM (active)
8,CC(C)Oc1ccc(C(=O)Nc2ccc(-c3nc4ccccc4s3)cc2)cc1,inactive
9,COc1ccc2nc(NC(=O)Cc3cccs3)sc2c1,13 µM (active)
10,O=C(Nc1cccc(-c2nc3ccccc3s2)c1)c1cc(-n2cnnc2)ccc1Cl,8.19 µM (active)
11,COc1c(C)cccc1C(=O)Nc1ccc(-c2nc3ccccc3s2)c(Cl)c1,inactive
12,O=C(Nc1ccccc1C(=O)O)c1cc(S(=O)(=O)Nc2ccccc2)ccc1Cl,inactive
13,COc1cccc(-c2nc3ccccc3s2)c1,5.17 µM (active)
14,COc1cc(OC)cc(C(=O)Nc2ccccc2-c2nc3ccccc3s2)c1,inactive
15,CCOc1ccc2nc(NC(=O)c3cc([N+](=O)[O-])ccc3N3CCOCC3)sc2c1,inactive
16,Nc1cccc(-c2nc3ccc(N)cc3s2)c1,2.59 µM (active)
17,O=C(O)c1cccc(NC(=O)c2ccc(Cl)c(S(=O)(=O)N3CCCCCC3)c2)c1,3.26 µM (active)
18,COc1ccc(-c2cccc(C(=O)Nc3cccc(C(=O)O)c3)c2)cc1,18.3 µM (active)
19,CN(C)S(=O)(=O)c1ccc(C(=O)Nc2cccc(C(=O)O)c2)cc1,inactive
20,Cc1cccc(NS(=O)(=O)c2cccc(C(=O)Nc3cccc(C(=O)O)c3)c2)c1,inactive

row,Compound,Potency
1,O=C(Nc1ccccc1C(=O)O)c1ccc(NC(=O)C2CCCO2)cc1 (stereo not given),20.6 µM (active)
2,CCOc1ccc2nc(NC(=O)c3ccoc3C)sc2c1,2.91 µM (active)
3,Cc1c(NC(=O)C(C)(C)C)cccc1-c1nc2ccccc2s1,10.3 µM (active)
4,CCOc1ccc2nc(NC(=O)c3ccccc3)sc2c1,1.46 µM (active)
5,COc1ccc(C(=O)Nc2ccccc2C(=O)Nc2ccc(C(=O)O)cc2)cc1,8.19 µM (active)
6,Cc1ccc(C(=O)O/N=C(\N)c2ccccn2)c(Cl)c1,0.0919 µM (active)
7,C/C(=N\NC(=O)c1ccccc1NC(=O)c1ccc(Cl)cc1)c1ccncc1,0.0517 µM (active)
8,Cc1ccc(C(=O)Nc2ccc(C(=O)O)cc2)cc1S(=O)(=O)NCc1ccccc1,inactive
9,Cc1c(NC(=O)c2cccs2)cccc1-c1nc2ccccc2s1,14.6 µM (active)
10,O=C(Nc1ccc(Cl)cc1-c1nc2ccccc2s1)c1ccco1,inactive
11,O=C(Nc1ccccc1C(=O)O)c1ccc(NC(=O)C2CC2)cc1,4.11 µM (active)
12,Cc1ccc(S(=O)(=O)N2CCN(C(=O)c3ccccc3-c3nc4ccccc4s3)CC2)c(C)c1,inactive
13,CCn1c(C)nc2cc(-c3nc4n(n3)Cc3ccccc3-4)ccc21,0.163 µM (active)
14,Nc1ccccc1-c1nc2ccccc2s1,18.3 µM (active)
15,CCOc1c(Cl)cc(C(=O)Nc2ccccc2C(=O)O)cc1Cl,16.3 µM (active)
16,O=C(Nc1ccccc1-c1nc2ccccc2s1)c1ccc(Br)o1,inactive
17,Cc1ccc(C(=O)Nc2cccc(C(=O)O)c2)cc1,4.11 µM (active)
18,O=C(Cc1ccccc1)Nc1ccc(C(=O)Nc2ccccc2C(=O)O)cc1,20.6 µM (active)
19,Cc1ccc(C(=O)Nc2ccccc2C(=O)O)cc1S(=O)(=O)N1CCCCCC1,5.17 µM (active)
20,COc1ccc(CC(=O)Nc2ccc(-c3nc4ccccc4s3)c(C)c2)cc1,inactive
